# Data: PubChem BioAssay (NCI)
# Compounds without any hit were thinned out: in the full panel of roughly 83,000, 20% have a hit.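 Testing used 96-well plates and a 48-hour single-concentration exposure. Example: -40 means 40% of the starting cells died.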 Values without a mark were called inactive. The source made the active and inactive calls.
# System: CAKI-1 renal
# Assay: NCI-60 one-dose screen, 48 h (100 = growth as untreated, 0 = no growth, -100 = all killed)
# Conditions: 10 µM
# Procedure: Growth inhibition of the CAKI-1 human tumor cell line is measured as a screen for anti-cancer activity. Cells are grown in 96 well plates and exposed to the test compound for 48 hours. Compounds are tested at a single concentration, which is 10^-5 M for most compounds. The reported endpoint is percent growth (GI% or GIPRCNT), where numbers from 0 - 100% represent growth inhibition, and numbers from -100% - 0 represent cell death. For example, a value of 40 represents 60% growth inhibition. A value of 0 means no net growth occurred over the course of the experiment. A value of -40 indicates 40% of cells at the beginning of the experiment died by the end of the experiment. A value of -100 means all cells are dead at the end of the experiment.
# NCI-60 Human Tumor Cell Lines Screen was performed using the standard one-dose NCI protocol, which is described in more detail at https://dtp.cancer.gov/discovery_development/nci-60/default.htm.
# Compounds with GIPRCNT values below 10 were considered active. Activity score was based on GIPRCNT using the following formula: […]
# Score is 0 for GIPRCNT values of 100 or above, 50 for GIPRCNT values of 0, and 100 for GIPRCNT values of -100.
row,Structure (SMILES),growth
1,CCc1cc(Cl)c(OC)c(C(=O)NCC2CCCN2CC)c1O (stereo not given),72.2%
2,CC(=O)Nc1ccc(S(=O)(=O)c2ccnc3cc(Cl)ccc23)cc1,75.3%
3,COc1ccc(/C(=N\N)C(=O)c2ccccc2)cc1 (tested in a mixture with another compound),90.8%
4,COc1ccc2c(c1)C(=O)/C(=C/c1cccc(OCC(=O)c3ccc([N+](=O)[O-])cc3)c1)CO2,16.3%
5,CNS(=O)(=O)Oc1ccc(-c2ccc3occc3c2)cc1,93.3%
6,N#Cc1c(-c2ccc(Cl)cc2)cc(-c2cc(O)ccc2O)nc1N,82.8%
7,COc1cccc(N=Nc2cccc(OC)c2)c1,94.2%
8,CS(=O)(=O)c1nccc(-c2c(-c3cccc(OCc4ccccc4)c3)nc3sccn23)n1,44.2%
9,COc1cc(-c2csc(NC(=O)Nc3cc(C(F)(F)F)cc(C(F)(F)F)c3)n2)cc(OC)c1OC,10.4%
10,CCOC(=O)CC(S(=O)(=O)c1ccccc1)S(=O)(=O)c1ccccc1,90.1%
11,O=S(=O)(Oc1ccc(-c2ccc3sccc3c2)cc1)c1ccc(F)cc1,82.7%
12,O=c1cn[nH]c2ccc(Br)cc12,113%
13,CCCCc1oc2ccccc2c1C(=O)c1cc(I)c(OCCN(CC)CC)c(I)c1,-21% (active)
14,O=C(O)c1cc([N+](=O)[O-])ccc1Oc1ccccc1,101%
15,Oc1ccc(-c2[nH]c3ccccc3c2-c2nc3ccccc3o2)cc1,64%
16,O=C(Nc1ccc(OCc2nnc(-c3ccc(Cl)cc3)o2)c(F)c1)Nc1ccc(Cl)c(C(F)(F)F)c1,13.3%
17,COc1ccc(-c2cc(-c3ccc(Cl)cc3)nc(SCCCCCCC(=O)NO)n2)cc1OC,30.3%
18,CNC(=O)c1cc(Oc2ccc3c(c2)sc2nc(-c4ccc(NC(=O)Nc5ccc(Cl)c(C(F)(F)F)c5)cc4)cn23)ccn1,80.6%
19,COc1ccc2cc(-c3nc4ccccc4s3)c(Cl)nc2c1OC,94.5%
20,CC(C)=CCC/C(C)=C/CC/C(C)=C/CC/C=C(\C)CC/C=C(\C)CCC(=O)Nc1ccn(C2OC(CO)C(O)C2(F)F)c(=O)n1 (stereo not given),-20.9% (active)

row,Structure (SMILES),growth
1,COC(=O)C1OC1c1cc([N+](=O)[O-])ccc1OC (stereo not given),83.2%
2,Cc1cccc(N=Cc2ccccc2O)c1C,92.4%
3,Nc1cc(Br)c(-c2nn3c(CCC(=O)c4nc5ccccc5[nH]4)nnc3s2)c(Br)c1,95.4%
4,CCC(CC)n1c(C)cc(=O)n1C(CC)CC,97.6%
5,COc1cccc(C2C(C#N)=C(N)Oc3cc(N)ccc32)c1 (stereo not given),31.9%
6,Cc1ccc(C(=O)C2C(=O)C3CCC2C3)cc1 (stereo not given),96.1%
7,CN1CCN(CCCn2c(=O)c3sc4ncccc4c3n3nnc(-c4ccccc4)c23)CC1,-39.2% (active)
8,COc1ccc2c(c1)C(CC(=O)NN)CCC2 (stereo not given),91.2%
9,CNS(=O)(=O)Oc1ccc(-c2sc3cc(OS(=O)(=O)NC)ccc3c2C(=O)c2ccc(OCCN3CCCCC3)cc2)cc1,59.3%
10,COc1cc2c(cc1NC(=O)C(F)(F)F)-c1ccc(NC(=O)C(F)(F)F)cc1C2,96.9%
11,COc1ccc(C(=O)c2cc3c(OC)c(OC)c(OC)cc3[nH]2)cc1,128%
12,C=C1CCC2(C#N)[C@H]3[C@H](CC[C@@H]2C)[C@@H](C)C[C@@H](CC(C)(C)NC(=O)CN2CCC2=O)[C@H]13 (stereo not given in full),56.4%
13,CC(C)N(CCOc1ccc(-c2nc3sccn3c2-c2ccnc(S(C)(=O)=O)n2)cc1)C(C)C,84.2%
14,CO[C@H]1CC(O[C@@H]2/C(C)=C/C[C@@H]3C[C@@H](C[C@]4(C=C[C@H](C)[C@@H](C5CCCCC5)O4)O3)OC(=O)[C@@H]3C=C(C)[C@@H](O)[C@H]4OC/C(=C\C=C\[C@@H]2C)[C@]43O)O[C@@H](C)C1O[C@H]1C[C@H](OC)[C@@H](O)[C@H](C)O1 (stereo not given in full),-94.6% (active)
15,CCOc1ccccc1/C=N\N=C(\N)N/N=C/c1ccccc1OCC,37.2%
16,COc1ccc(/C=C/c2nnc(/C=C/c3ccc(OC)c(OC)c3)o2)cc1OC,51.4%
17,NS(=O)(=O)c1ccc(Br)cc1,95.3%
18,COc1ccc(-c2nn(-c3cccc(Cl)c3)cc2-c2cc(-c3ccccc3)nc(N)n2)cc1,29.2%
19,Oc1ccc(/C=N/N=C2c3ccccc3-c3ccccc32)c(O)c1,66.8%
20,COC(=O)CC[C@@H](C)[C@H]1CC[C@H]2[C@@H]3CC[C@@H]4C[C@H](O)CC[C@]4(C)[C@H]3C[C@H](O)[C@]12C,89.8%
